Screening data: PubChem BioAssay, Buhrlage Lab, Dana-Farber Cancer Institute and Novartis Institutes for BioMedical Research (Cambridge, Mass)
USP17 inh – human USP17-like deubiquitinase inhibition; A8MUK1; purified USP17, Ub-rhodamine cleavage fluorescence, 3 h; inhibition, % at 50 µM; actives 6.5% (n = 47,000)
OTUD3 inh – blocks human OTUD3 ubiquitin-rhodamine cleavage; Q5T2D3; AID 1645858; inhibition, % at 25 µM; purified OTUD3, Ub-rhodamine fluorescence, 2 h; actives 0.7% (n = 47,000)
Target sequence (Q5T2D3 whole entry, looked up): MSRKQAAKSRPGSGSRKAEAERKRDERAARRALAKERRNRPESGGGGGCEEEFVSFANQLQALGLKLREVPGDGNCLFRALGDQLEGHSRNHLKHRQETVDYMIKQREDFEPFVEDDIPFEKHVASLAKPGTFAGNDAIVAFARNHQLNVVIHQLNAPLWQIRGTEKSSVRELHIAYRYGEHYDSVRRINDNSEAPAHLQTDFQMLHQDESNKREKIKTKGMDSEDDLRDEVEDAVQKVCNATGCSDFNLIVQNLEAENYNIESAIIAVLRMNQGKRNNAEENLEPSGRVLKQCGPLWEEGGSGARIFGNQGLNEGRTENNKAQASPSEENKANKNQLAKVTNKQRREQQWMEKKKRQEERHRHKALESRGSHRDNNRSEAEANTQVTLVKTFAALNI
USP30 block – human USP30 deubiquitinase inhibition. Q70CQ3. purified USP30, Ub-rhodamine cleavage fluorescence. inhibition, % at 25 µM. actives 5.3% (n = 47,000). AID 1645860
USP28 inh – blocks human USP28 ubiquitin-rhodamine cleavage; Q96RU2; purified USP28, Ub-rhodamine cleavage fluorescence, 30 min; inhibition, % at 25 µM; actives 3% (n = 47,000); AID 1645857
Active calls of the source: *; i = inactive; · = no result given. Sampled rows, rich in hits. Any-hit rate of the full collection: about 11%. Rule as the data show it: active = inhibition above about 30%; inactive = the rest.

SMILES	USP17 inh	OTUD3 inh	USP30 block	USP28 inh
COc1ccc(CNC(=O)C2CCCN(S(=O)(=O)Cc3ccccc3Cl)C2)cc1 (centres undefined)	2	-1	14	-13
COc1ccc(CC(=O)Nc2cc(N3CCCS3(=O)=O)ccc2C)cc1	20	0	25	12
O=C(/C=C/c1cccc([N+](=O)[O-])c1)N1CCc2ccccc21	0	0	-8	8
CSc1cccc(NC(=O)C2C3C=CC4(O3)C2C(=O)N(Cc2ccc(C)cc2)C4C(=O)NC2CCCCC2)c1 (centres undefined)	50*	9	18	10
COc1ccccc1C1Nc2ccccc2C(=O)N1Cc1ccc(C)cc1 (centres undefined)	10	16	20	11
Cc1cccc(NC(=O)CCCc2nnc3c(=O)n(-c4cccc(F)c4)ccn23)c1	-37	-4	-7	-9
O=C(Nc1ccccc1)N1CCCN(c2ccc([N+](=O)[O-])cn2)CC1	-17	4	13	-4
Cc1cc(C(F)(F)F)nc(C2CCCCN2)n1 (centres undefined)	1	-1	0	-3
Cc1ccccc1CNC(=O)CCn1cnc2ccccc2c1=O	-32	3	-11	14
CCc1cccc(-n2nc(C)c3c2NC(=O)CC3C(=O)c2cc(C)sc2C)c1 (centres undefined)	8	10	17	12
CCc1nnc(NC(=O)Cn2ncc3ccccc32)s1	0	18	0	15
COc1cccc(C(=O)Nc2ccccc2-c2nc(-c3ccncc3)no2)c1	24	18	39*	13
CN1CCN(c2ncnc3c2oc2ccc(Cl)cc23)CC1	-7	88*	0	-13
CCCc1noc(-c2ccc(-n3ncc(C(=O)N4CCN(C)CC4)c3C)nc2)n1	7	16	30*	11
CCc1cc(=O)n(CC(=O)NCc2ccc(C)cc2)c(N2CCOCC2)n1	9	9	9	1
COc1ccccc1N1CCN(C(=O)CCc2nc(-c3ccc(Cl)cc3)no2)CC1	-4	-7	-5	-10
C[C@]12C(=O)N(c3cccc(C(=O)O)c3)C(=O)N1CCc1c2[nH]c2ccccc12	20	10	36*	11
COc1ccc(NC(=O)C2c3ccccc3C(=O)N(C3CCCC3)C2c2cccs2)c(OC)c1 (centres undefined)	18	17	40*	13
Cc1cc(C)cc(NC(=O)Cc2nnc3ccc(-c4nc(C)no4)cn23)c1	0	0	-22	-4
O=C(Cn1ncc2cc([N+](=O)[O-])ccc21)N1CCc2ccccc21	-4	-25	-191	-42
O=C(Cn1c(=O)n(CC2CCC(C(=O)NCCc3ccccc3)CC2)c(=O)c2ccccc21)NCc1ccco1 (centres undefined)	-12	-1	-49	-9
CCOc1ccc(NS(=O)(=O)c2ccc3c(c2)CC(C)N3C(=O)C2CC2)cc1 (centres undefined)	-3	-10	14	5
O=C(Nc1cccc(-c2nc3cnccc3o2)c1)c1ccccc1F	44*	-1	·	·
O=C(Nc1ccccc1)c1ccnc(Nc2ccc(F)cc2)c1	30*	2	7	9
Cc1ccc(C(=O)Nc2c(-c3ccc4c(c3)OCO4)c(=O)c3ccccc3n2C)cc1	37*	8	-5	46*
SMILES	USP17 inh	OTUD3 inh	USP30 block	USP28 inh
O=C(NCCc1ccc(Cl)cc1)c1nnn(-c2ccc(F)cc2)n1	8	3	0	5
COc1ccc(-n2cc(-c3ccccc3)c3c(NC4CC4)ncnc32)cc1	5	-1	4	7
COc1ccc(S(=O)(=O)c2c(C)c(C)n(C(C)C)c2NC(=O)c2ccccc2F)cc1	31*	-10	-13	0
COc1ccc(C2c3c(-c4ccccc4O)n[nH]c3C(=O)N2Cc2ccco2)cc1OC (centres undefined)	-5	-10	-2	-8
O=C(NCCC1=CCCCC1)c1cc2c(s1)CS(=O)(=O)C2	22	3	·	·
CCC(C)[C@H](NC(=O)[C@H](C(C)C)N1C(=O)N2CCc3c([nH]c4ccccc34)[C@@]2(C)C1=O)C(=O)NC1CCCC1 (some centres undefined)	4	-1	32*	12
COc1ccc(-n2nc3c(c2NC(=O)/C=C\c2ccccc2)CS(=O)(=O)C3)cc1	-10	-11	-10	-9
CNC(=O)c1c(Br)cnn1-c1ccc(C)cc1	39*	3	·	·
O=C(Nc1cccc(N2CCn3c(nc4ccccc43)C2)c1)c1cccc(Br)c1	30*	3	·	·
COc1ccc(CCn2c(-c3ccccc3C)nc3c(c(=O)c4ccccc4n3C)c2=O)cc1	·	9	6	5
COc1ccc(CCNC(=O)CCCn2c(SCC(=O)NCc3ccco3)nc3ccccc3c2=O)cc1OC	33*	37*	41*	0
